From PubChem BioAssay
Pf growth 96h = Primary qHTS for delayed death inhibitors of the malarial parasite plastid, 96 hour incubation. AID 504834, 2011. Potency, µM (series often up to 28.7 µM), for the others: at the highest dose activity change, negative = inhibition, most hits filed as inhibitors. P. falciparum luciferase reporter growth, 96 h. 6.9% of 320,000 active; note: potency is the fitted concentration of half-maximal effect; % is set by controls: 0 for no effect and ±100 for the full control effect
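Infected RBCs, 2% Hct / 0.05% parasitemia final; luciferase-reporter P. falciparum; cpd 96 h, 37 C, 5% CO2; luciferase detection reagent; luminescence.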
HCMV inh = qHTS Assay for inhibitors of the human cytomegalovirus (HCMV). AID 1259415, 2018. HFF cells, HCMV-luciferase reporter, 72 h; stronger effect = lower value. activity change, negative = inhibition, % at 57.5 µM. 4.5% of 410,000 active; in the data active = activity change below about -60%; inconclusive = no clear call, values can overlap the other calls; inactive = above about -39%; note: % is set by controls: 0 for no effect and ±100 for the full control effect
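Human foreskin fibroblasts infected with luciferase-reporter HCMV at MOI 1 PFU/cell, compounds at two doses. Luciferase measured 72 h post infection; normalized to buffer-only basal and Salinomycin (10uM) controls.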
HCV inhibitor = qHTS Assay for Inhibitors of Hepatitis C Virus (HCV). Huh7.5.1 HCVcc-Cre infection, luciferase reporter, 44 h. Potency, µM (titrated, usually from 41.8 µM), without a hit: at the top dose activity change, negative = inhibition, usual class: inhibitors. 3.4% of 340,000 active. AID 651820, 2012; note: potency is the fitted concentration of half-maximal effect; % is set by controls: 0 for no effect and ±100 for the full control effect
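Infectious HCVcc-Cre (~0.5 moi) was added to cells just after compound, with cells seeded 4 h earlier at 1,000 per well. Luciferase activity after 44 h culture reported infection; substrate was incubated 15 min at room temperature before reading.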
Shiga toxin inh = A qHTS for Small Molecule Inhibitors of Shiga Toxin; 9.2% of 290,000 active; Vero cells, Shiga toxin protein synthesis inhibition reporter; AID 2315, 2010; inhibition, % at 38.7 µM; in the data active = inhibition mostly above about 28%, no sharp cut-off; inactive = mostly below about 43%; note: 0% is about no effect
Pf growth 48h = Primary qHTS for delayed death inhibitors of the malarial parasite plastid, 48 hour incubation; 5.9% of 310,000 active; AID 504832, 2011; Potency, µM (series often up to 28.7 µM), for inactives: top-dose activity change, negative = inhibition, hits mostly inhibitors; P. falciparum luciferase growth in erythrocytes, 48 h; note: potency is the fitted concentration of half-maximal effect; % is set by controls: 0 for no effect and ±100 for the full control effect
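Firefly luciferase activity from engineered P. falciparum reports growth; inhibitors lower the luminescent signal. Cultures contained 2% hematocrit erythrocytes at 0.1% final parasitemia.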
Cycloheximide cs = Cycloheximide Counterscreen for Small Molecule Inhibitors of Shiga Toxin. cell reporter, cycloheximide protein synthesis inhibition counterscreen. max response, %. 12% of 300,000 active; in the data active = max response mostly above about 13%, no sharp cut-off; inactive = mostly below about 14%; note: read at 38.3 µM for the half of the compounds with a filed dose; 0% is about no effect
Active calls of the source: *; u = inconclusive; x = no result given; + = active, no number; ! = repeats disagree; [ ] = dose if it differs, or a comment. This is a sample that favours compounds with a hit; in the whole collection about 21% have one here. Unless noted, calls come from the whole dose curve; as a rule, active = well fitted inhibition curve with a large enough effect; inconclusive = small, poorly fitted or top-dose-only effect, or another doubt; inactive = no such curve, though single readings can be large or run the other way.

SMILES	Pf growth 96h	HCMV inh	HCV inhibitor	Shiga toxin inh	Pf growth 48h	Cycloheximide cs
Cc1ccccc1OCCC(=O)Nc1ccc(S(=O)(=O)N(C)C2CCN(C)CC2)cc1	3.7µM*	-1	u	x	2.9µM*	x
COc1cc(C#Cc2c(-c3cncn3C)n(C)c3ccc(-c4ccc(CN5CCOCC5)cc4)cc23)cc(OC)c1	x	-10	11µM*	x	x	x
COCCn1c(C(=O)N(C)C)cc2c1C[C@H]1CN(C(=O)c3ccccc3)[C@@](Cc3ccc(F)cc3)(C(=O)OC)[C@@H]21	x	-35	x	x	x	x
COc1ccc(Cl)cc1N/C(N)=N/c1nc(C)cc(=O)[nH]1	61%	-1	-11%	1	9%	-4
Cc1nc(-c2ccc(S(=O)(=O)N(C)Cc3ccccc3)cc2)co1	x	13	x	x	x	x
Cc1ccc(NC(=O)COC(=O)CC2CC3CCC2C3)cc1S(=O)(=O)N1CCOCC1 (stereo unspecified)	x	-14	9%	x	x	x
C/[N+]([O-])=C\CC(=O)c1ccc(-c2ccccc2)cc1	4%	9	-13%	20	u	24*
CCN(CC)CCN(Cc1cc2cc(C)cc(C)c2[nH]c1=O)C(=S)NCc1ccco1	7%	u	1%	-9	u	-3
CCCN(CC(=O)Nc1ccccc1C)C(=O)Cc1c(C)nc2ccccc2c1C	u	-32	-3%	x	10µM*	x
NC(=O)c1ccc(Cc2ncc(C(F)(F)F)cc2Cl)s1	5.2µM*	-11	u	6	-22%	-1
COc1cc(NC(=O)CN(C)S(=O)(=O)c2ccc3c(c2)CC(C)N3C(C)=O)cc(OC)c1 (stereo unspecified)	u	-26	u	-12	0%	-7
Cc1c(CCOC(=O)c2ccccc2)sc[n+]1Cc1ccccc1	-7%	-15	-3%	-4	5.2µM*	1
O=C(CSCc1ccccc1Cl)N1CCN(c2ccccn2)CC1	0%	-3	-20%	119*	x	59*
CC(C)N(Cc1ccccc1)C(=O)Cn1ncc2c3ccccc3n(Cc3ccccc3)c2c1=O	x	-6	x	x	x	x
O=C(N1CCC(n2nc(-c3ccccc3)oc2=O)CC1)C1(c2ccccc2)CC1	104%	-1	u	-5	13%	1
O=C(OCc1ccccc1F)c1cc([N+](=O)[O-])ccc1N1CCOCC1	u	9	10µM*	x	-17%	x
COC(=O)c1ccccc1NC(=O)NCc1ccco1	x	-14	-20%	-9	17%	-2
Cc1nn(-c2ccccc2)nc1-c1nnc(-c2ccc(C(F)(F)F)cc2)o1	u	-3	12%	2	0.26µM*	-1
Cc1ccc(S(=O)(=O)N2CCCCC2)cc1NC(=O)C1COc2ccccc2O1 (stereo unspecified)	x	11	x	x	x	x
c1ccc(COc2ccc(OCCCN3CCCC3)cc2)cc1	10%	11	10µM*	+	72%	38*
CCOC(=O)C1=C(N)Oc2ccc3ccccc3c2C1c1ccc(O)cc1 (stereo unspecified)	u	25	-7%	16	-16%	5
CC[C@H](NC(C)C)[C@H](O)c1ccc(O)c2[nH]c(=O)ccc12	0.24µM*	x	x	x	-27%	x
COc1ccc(Cl)cc1Nc1nc(C)cc(=O)[nH]1	x	40	10µM*	2	0%	-2
Cc1ccc(NC(=O)C(C)Sc2nnc3ccccn23)cc1 (stereo unspecified)	x	41	-2%	x	x	x
Nc1nc(N)nc(-c2cc(C(F)(F)F)ccc2Cl)n1	60%	-14	-1%	x	1%	x
SMILES	Pf growth 96h	HCMV inh	HCV inhibitor	Shiga toxin inh	Pf growth 48h	Cycloheximide cs
CCOC(=O)C(C)NC(=O)Cn1ncc2c(=O)oc3ccc(C)cc3c21 (stereo unspecified)	83%	7	12%	-4	u	-3
O=C(Nc1ccc(Cl)c(Cl)c1)C1C2C=CC3(O2)C1C(=O)N(CCN1CCCCC1)C3C(=O)NC1CCCCC1 (stereo unspecified)	u	-39	u	-11	u	-1
Cc1cc(/C=N/n2cnnc2)c(C)n1-c1ccc2c(c1)OCO2	10µM*	11	-9%	-18	11%	-7
Cc1ccc(C)c(NC(=O)Cn2cc(C(=O)c3ccncc3)c(=O)c3cc(F)ccc32)c1	x	29	x	x	x	x
Cc1ccc(C(=O)CSc2ccc(-c3ccncc3)nn2)cc1	11%	0	-12%	25	3%	6
O=C(c1ccncc1)c1nccn1-c1ccccn1	13µM*	41	-13%	-12	-6%	-10
CCNc1ccc(C(=O)Nc2ccc3nc(C)sc3c2)cc1[N+](=O)[O-]	u	2	u	32	u	27*
CCOC(=O)/C(C#N)=C/Nc1ccsc1C(C)=O	-4%	27	-14%	21	29%	8
CC(=O)NCCc1nc2cc(NC(=O)c3ccc(F)cc3)ccc2n1C	296%	170	u	44*	142%	54*
CCc1ccc(OCC(=O)Nc2cc3oc4ccccc4c3cc2OC)cc1	x	5	x	x	x	x
COc1ccc2c(c1)OC[C@H]1[C@H]2N2C(=O)CN(Cc3ccco3)C(=O)[C@@]2(C)[C@H]1c1ccccc1	9.3µM*	0	u	x	u	x
CCC1(CC)NC(=O)N(CC(=O)OCC(=O)Nc2ccc(OC(F)(F)F)cc2)C1=O	0%	51	2%	x	16%	x
CCSc1nc2c(c(=O)[nH]c(=O)n2C)n1CC(O)COc1ccccc1C (stereo unspecified)	24%	44	u	-6	u	-5
COc1ccc(/C=C(\NC(=O)c2ccc(C)cc2)C(=O)Nc2ccc(C(=O)O)cc2)cc1	u	-9	2%	26	18%	31*
O=c1oc(-c2cccc([N+](=O)[O-])c2)nc2ccccc12	u	17	13%	x	25%	-4
C[C@@H]1[C@@H](c2ccccc2)Nc2ccc(Br)cc2[C@H]1NC(=O)OCc1ccccc1	x	-34	x	x	x	x
CN(C(=O)CSc1nc2c(c(=O)[nH]1)CCC2)c1ccccc1	-22%	9	8%	36	33%	5
COCCNC(=O)C(=O)NNC(=O)CCc1ccccc1	44%	-12	9%	-18	18%	6
Cc1n[nH]c(C)c1CCNC(=O)C1CCC(=O)N(Cc2ccccc2F)C1 (stereo unspecified)	-41%	14	27%	9	16%	3
O=C(O)c1ccc2c3n(nc2c1)-c1ccc(Cl)cc1CO3	176%	60	55%	54*	370%	42*
O=C(Nc1c(C(=O)N2CCC(N3CCCCC3)CC2)oc2ccccc12)c1c(F)cccc1F	u	-2	u	-2	u	-2
CCc1ccc(N(CC(=O)Nc2ccc(NC(C)=O)cc2)S(=O)(=O)c2ccccc2)cc1	u	-61*	-21%	1	13µM*	5
CC(C)[C@H](NC(=O)c1ccccc1Cl)C(=O)OCc1cc(=O)n2cc(Br)ccc2n1	65%	-24	9%	-3	20%	19
O=C(O)C(Cc1ccccc1)N1C(=O)C2C3CCC(C3)C2C1=O (stereo unspecified)	x	-7	x	x	x	x
